# Numbering of substitutions follows the chain as printed.
# Tests used:
# Experiment in all cases: PBM; 200 nM protein, PBS
# Settings in all cases: dsDNA, one strand shown
# [1] = molecular target: T1, NKX2-4 (Homo sapiens, UniProt Q9H2Z4 175-261, P217L)
# T1 sequence: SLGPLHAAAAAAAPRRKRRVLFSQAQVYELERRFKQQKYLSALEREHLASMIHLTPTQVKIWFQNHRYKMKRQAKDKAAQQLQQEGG
# [2] = molecular target: T2, NKX2-4 (Homo sapiens, UniProt Q9H2Z4 175-261, T231S)
# T2 sequence: T1 sequence with L43P, T57S
# [3] = molecular target: T3, NKX2-4 (Homo sapiens, UniProt Q9H2Z4 175-261)
# T3 sequence: T1 sequence with L43P
# [4] = molecular target: T4, NKX2-4 (Homo sapiens, UniProt Q9H2Z4 175-261, R246Q)
# T4 sequence: T1 sequence with L43P, R72Q
# [5] = molecular target: PROP1 (Homo sapiens, UniProt O75360 56-141)
# [6] = molecular target: PROP1 (Homo sapiens, UniProt O75360 56-141, R99H)
# [7] = molecular target: PROP1 (Homo sapiens, UniProt O75360 56-141, F88S)
# [8] = molecular target: ALX1 (Homo sapiens, UniProt Q15699 118-204)
# [9] = molecular target: T5, VENTX (Homo sapiens, UniProt O95231 78-163, R121Q)
# T5 sequence: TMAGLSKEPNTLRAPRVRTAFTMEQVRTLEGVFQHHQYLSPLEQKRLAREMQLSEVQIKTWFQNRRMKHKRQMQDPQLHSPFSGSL
# [10] = molecular target: T6, NKX2-6 (Homo sapiens, UniProt A6NCS4 118-204, F151L)
# T6 sequence: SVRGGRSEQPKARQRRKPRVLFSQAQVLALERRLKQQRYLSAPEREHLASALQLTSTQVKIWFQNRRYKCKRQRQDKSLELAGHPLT
# PROP1 (Homo sapiens, UniProt O75360 56-141), sequence (O75360 56-141): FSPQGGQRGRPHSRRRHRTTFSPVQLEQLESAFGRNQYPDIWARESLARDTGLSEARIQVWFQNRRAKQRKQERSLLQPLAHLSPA
# PROP1 (Homo sapiens, UniProt O75360 56-141, R99H), sequence (O75360 56-141 R99H): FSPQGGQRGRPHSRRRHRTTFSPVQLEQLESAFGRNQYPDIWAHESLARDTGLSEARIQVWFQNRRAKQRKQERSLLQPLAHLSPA
# PROP1 (Homo sapiens, UniProt O75360 56-141, F88S), sequence (O75360 56-141 F88S): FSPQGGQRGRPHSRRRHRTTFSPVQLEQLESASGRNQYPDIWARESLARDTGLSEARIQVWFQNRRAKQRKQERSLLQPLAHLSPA
# ALX1, sequence (Q15699 118-204): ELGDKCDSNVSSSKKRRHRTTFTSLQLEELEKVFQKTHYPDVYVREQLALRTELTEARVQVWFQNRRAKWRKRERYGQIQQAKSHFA
sequence,measurement,setting,value
ACGCCTTG,binding signal,[1],"9.82 upbm affinity estimate (log intensity, higher = more binding, comparable within an allelic series)"
same,binding signal,[2],"9.81 upbm affinity estimate (log intensity, higher = more binding, comparable within an allelic series)"
same,binding signal,[3],"9.74 upbm affinity estimate (log intensity, higher = more binding, comparable within an allelic series)"
same,binding signal,[4],"9.73 upbm affinity estimate (log intensity, higher = more binding, comparable within an allelic series)"
GCGGCGAC,binding signal,[1],"9.68 upbm affinity estimate (log intensity, higher = more binding, comparable within an allelic series)"
same,binding signal,[2],"9.58 upbm affinity estimate (log intensity, higher = more binding, comparable within an allelic series)"
same,binding signal,[3],"9.61 upbm affinity estimate (log intensity, higher = more binding, comparable within an allelic series)"
same,binding signal,[4],"9.79 upbm affinity estimate (log intensity, higher = more binding, comparable within an allelic series)"
AGGCAGCC,binding signal,[1],"9.69 upbm affinity estimate (log intensity, higher = more binding, comparable within an allelic series)"
same,binding signal,[2],"9.68 upbm affinity estimate (log intensity, higher = more binding, comparable within an allelic series)"
same,binding signal,[3],"9.68 upbm affinity estimate (log intensity, higher = more binding, comparable within an allelic series)"
same,binding signal,[4],"9.7 upbm affinity estimate (log intensity, higher = more binding, comparable within an allelic series)"
CCTCTTCA,binding signal,[1],"12.5 upbm affinity estimate (log intensity, higher = more binding, comparable within an allelic series)"
same,binding signal,[2],"12.8 upbm affinity estimate (log intensity, higher = more binding, comparable within an allelic series)"
same,binding signal,[3],"12.4 upbm affinity estimate (log intensity, higher = more binding, comparable within an allelic series)"
same,binding signal,[4],"13 upbm affinity estimate (log intensity, higher = more binding, comparable within an allelic series)"
CCGCTAGG,binding signal,[1],"9.61 upbm affinity estimate (log intensity, higher = more binding, comparable within an allelic series)"
same,binding signal,[2],"9.55 upbm affinity estimate (log intensity, higher = more binding, comparable within an allelic series)"
same,binding signal,[3],"9.61 upbm affinity estimate (log intensity, higher = more binding, comparable within an allelic series)"
same,binding signal,[4],"9.6 upbm affinity estimate (log intensity, higher = more binding, comparable within an allelic series)"
CAAGAGGA,binding signal,[1],"12 upbm affinity estimate (log intensity, higher = more binding, comparable within an allelic series)"
same,binding signal,[2],"12.3 upbm affinity estimate (log intensity, higher = more binding, comparable within an allelic series)"
same,binding signal,[3],"12 upbm affinity estimate (log intensity, higher = more binding, comparable within an allelic series)"
same,binding signal,[4],"12.4 upbm affinity estimate (log intensity, higher = more binding, comparable within an allelic series)"
CCGCCATA,binding signal,[1],"9.83 upbm affinity estimate (log intensity, higher = more binding, comparable within an allelic series)"
same,binding signal,[2],"9.79 upbm affinity estimate (log intensity, higher = more binding, comparable within an allelic series)"
same,binding signal,[3],"9.85 upbm affinity estimate (log intensity, higher = more binding, comparable within an allelic series)"
same,binding signal,[4],"9.84 upbm affinity estimate (log intensity, higher = more binding, comparable within an allelic series)"
CAACCGTC,binding signal,[1],"9.81 upbm affinity estimate (log intensity, higher = more binding, comparable within an allelic series)"
same,binding signal,[2],"9.78 upbm affinity estimate (log intensity, higher = more binding, comparable within an allelic series)"
same,binding signal,[3],"9.8 upbm affinity estimate (log intensity, higher = more binding, comparable within an allelic series)"
same,binding signal,[4],"9.85 upbm affinity estimate (log intensity, higher = more binding, comparable within an allelic series)"
GCACGGGC,binding signal,[1],"9.59 upbm affinity estimate (log intensity, higher = more binding, comparable within an allelic series)"
same,binding signal,[2],"9.54 upbm affinity estimate (log intensity, higher = more binding, comparable within an allelic series)"
same,binding signal,[3],"9.58 upbm affinity estimate (log intensity, higher = more binding, comparable within an allelic series)"
same,binding signal,[4],"9.56 upbm affinity estimate (log intensity, higher = more binding, comparable within an allelic series)"
ACGGCCCG,binding signal,[1],"9.61 upbm affinity estimate (log intensity, higher = more binding, comparable within an allelic series)"
same,binding signal,[2],"9.59 upbm affinity estimate (log intensity, higher = more binding, comparable within an allelic series)"
same,binding signal,[3],"9.62 upbm affinity estimate (log intensity, higher = more binding, comparable within an allelic series)"
same,binding signal,[4],"9.64 upbm affinity estimate (log intensity, higher = more binding, comparable within an allelic series)"
CCAGTCAC,binding signal,[1],"9.45 upbm affinity estimate (log intensity, higher = more binding, comparable within an allelic series)"
same,binding signal,[2],"9.51 upbm affinity estimate (log intensity, higher = more binding, comparable within an allelic series)"
same,binding signal,[3],"9.45 upbm affinity estimate (log intensity, higher = more binding, comparable within an allelic series)"
same,binding signal,[4],"9.44 upbm affinity estimate (log intensity, higher = more binding, comparable within an allelic series)"
CAGTGCGC,binding signal,[1],"9.85 upbm affinity estimate (log intensity, higher = more binding, comparable within an allelic series)"
same,binding signal,[2],"9.8 upbm affinity estimate (log intensity, higher = more binding, comparable within an allelic series)"
same,binding signal,[3],"9.86 upbm affinity estimate (log intensity, higher = more binding, comparable within an allelic series)"
same,binding signal,[4],"9.79 upbm affinity estimate (log intensity, higher = more binding, comparable within an allelic series)"
CGGTCGTA,binding signal,[1],"9.63 upbm affinity estimate (log intensity, higher = more binding, comparable within an allelic series)"
same,binding signal,[2],"9.64 upbm affinity estimate (log intensity, higher = more binding, comparable within an allelic series)"
same,binding signal,[3],"9.66 upbm affinity estimate (log intensity, higher = more binding, comparable within an allelic series)"
same,binding signal,[4],"9.81 upbm affinity estimate (log intensity, higher = more binding, comparable within an allelic series)"
CGGAATCA,binding signal,[1],"9.89 upbm affinity estimate (log intensity, higher = more binding, comparable within an allelic series)"
same,binding signal,[2],"9.89 upbm affinity estimate (log intensity, higher = more binding, comparable within an allelic series)"
same,binding signal,[3],"9.83 upbm affinity estimate (log intensity, higher = more binding, comparable within an allelic series)"
same,binding signal,[4],"9.94 upbm affinity estimate (log intensity, higher = more binding, comparable within an allelic series)"
CCCGGTGC,binding signal,[1],"9.16 upbm affinity estimate (log intensity, higher = more binding, comparable within an allelic series)"
same,binding signal,[2],"9.15 upbm affinity estimate (log intensity, higher = more binding, comparable within an allelic series)"
same,binding signal,[3],"9.25 upbm affinity estimate (log intensity, higher = more binding, comparable within an allelic series)"
same,binding signal,[4],"9.25 upbm affinity estimate (log intensity, higher = more binding, comparable within an allelic series)"
same,binding signal,[5],"6.92 upbm affinity estimate (log intensity, higher = more binding, comparable within an allelic series)"
same,binding signal,[6],"6.73 upbm affinity estimate (log intensity, higher = more binding, comparable within an allelic series)"
same,binding signal,[7],"6.51 upbm affinity estimate (log intensity, higher = more binding, comparable within an allelic series)"
CGATCGCA,binding signal,[1],"9.9 upbm affinity estimate (log intensity, higher = more binding, comparable within an allelic series)"
same,binding signal,[2],"9.92 upbm affinity estimate (log intensity, higher = more binding, comparable within an allelic series)"
same,binding signal,[3],"9.93 upbm affinity estimate (log intensity, higher = more binding, comparable within an allelic series)"
same,binding signal,[4],"9.97 upbm affinity estimate (log intensity, higher = more binding, comparable within an allelic series)"
CTAGGCCA,binding signal,[1],"9.82 upbm affinity estimate (log intensity, higher = more binding, comparable within an allelic series)"
same,binding signal,[2],"9.87 upbm affinity estimate (log intensity, higher = more binding, comparable within an allelic series)"
same,binding signal,[3],"9.84 upbm affinity estimate (log intensity, higher = more binding, comparable within an allelic series)"
same,binding signal,[4],"9.9 upbm affinity estimate (log intensity, higher = more binding, comparable within an allelic series)"
GCCCTTAA,binding signal,[1],"12 upbm affinity estimate (log intensity, higher = more binding, comparable within an allelic series)"
same,binding signal,[2],"12.3 upbm affinity estimate (log intensity, higher = more binding, comparable within an allelic series)"
same,binding signal,[3],"12 upbm affinity estimate (log intensity, higher = more binding, comparable within an allelic series)"
same,binding signal,[4],"12.2 upbm affinity estimate (log intensity, higher = more binding, comparable within an allelic series)"
ACTCTTAA,binding signal,[1],"12.4 upbm affinity estimate (log intensity, higher = more binding, comparable within an allelic series)"
same,binding signal,[8],"8.51 upbm affinity estimate (log intensity, higher = more binding, comparable within an allelic series)"
CGATTAAA,binding signal,[9],"10.7 upbm affinity estimate (log intensity, higher = more binding, comparable within an allelic series)"
ACTCTTAT,binding signal,[1],"12.2 upbm affinity estimate (log intensity, higher = more binding, comparable within an allelic series)"
same,binding signal,[2],"12.5 upbm affinity estimate (log intensity, higher = more binding, comparable within an allelic series)"
same,binding signal,[3],"12.1 upbm affinity estimate (log intensity, higher = more binding, comparable within an allelic series)"
same,binding signal,[4],"12.5 upbm affinity estimate (log intensity, higher = more binding, comparable within an allelic series)"
CCCTGCAG,binding signal,[1],"9.9 upbm affinity estimate (log intensity, higher = more binding, comparable within an allelic series)"
same,binding signal,[2],"9.92 upbm affinity estimate (log intensity, higher = more binding, comparable within an allelic series)"
same,binding signal,[3],"9.89 upbm affinity estimate (log intensity, higher = more binding, comparable within an allelic series)"
same,binding signal,[4],"9.93 upbm affinity estimate (log intensity, higher = more binding, comparable within an allelic series)"
AGAGTGAG,binding signal,[1],"11.5 upbm affinity estimate (log intensity, higher = more binding, comparable within an allelic series)"
same,binding signal,[2],"11.6 upbm affinity estimate (log intensity, higher = more binding, comparable within an allelic series)"
same,binding signal,[3],"11.4 upbm affinity estimate (log intensity, higher = more binding, comparable within an allelic series)"
same,binding signal,[4],"11.6 upbm affinity estimate (log intensity, higher = more binding, comparable within an allelic series)"
ATCCGGTG,binding signal,[1],"9.47 upbm affinity estimate (log intensity, higher = more binding, comparable within an allelic series)"
same,binding signal,[2],"9.42 upbm affinity estimate (log intensity, higher = more binding, comparable within an allelic series)"
same,binding signal,[3],"9.41 upbm affinity estimate (log intensity, higher = more binding, comparable within an allelic series)"
same,binding signal,[4],"9.45 upbm affinity estimate (log intensity, higher = more binding, comparable within an allelic series)"
ACTCGTTA,binding signal,[9],"9.91 upbm affinity estimate (log intensity, higher = more binding, comparable within an allelic series)"
CCTGGAGC,binding signal,[1],"9.98 upbm affinity estimate (log intensity, higher = more binding, comparable within an allelic series)"
same,binding signal,[2],"9.95 upbm affinity estimate (log intensity, higher = more binding, comparable within an allelic series)"
same,binding signal,[3],"9.96 upbm affinity estimate (log intensity, higher = more binding, comparable within an allelic series)"
same,binding signal,[4],"9.94 upbm affinity estimate (log intensity, higher = more binding, comparable within an allelic series)"
ACTATAAG,binding signal,[1],"11.5 upbm affinity estimate (log intensity, higher = more binding, comparable within an allelic series)"
same,binding signal,[3],"11.4 upbm affinity estimate (log intensity, higher = more binding, comparable within an allelic series)"
same,binding signal,[4],"11.8 upbm affinity estimate (log intensity, higher = more binding, comparable within an allelic series)"
CGTTGTCC,binding signal,[1],"9.74 upbm affinity estimate (log intensity, higher = more binding, comparable within an allelic series)"
same,binding signal,[2],"9.8 upbm affinity estimate (log intensity, higher = more binding, comparable within an allelic series)"
same,binding signal,[3],"9.79 upbm affinity estimate (log intensity, higher = more binding, comparable within an allelic series)"
same,binding signal,[4],"9.81 upbm affinity estimate (log intensity, higher = more binding, comparable within an allelic series)"
ACAATGAG,binding signal,[1],"11.4 upbm affinity estimate (log intensity, higher = more binding, comparable within an allelic series)"
same,binding signal,[2],"11.5 upbm affinity estimate (log intensity, higher = more binding, comparable within an allelic series)"
same,binding signal,[3],"11.3 upbm affinity estimate (log intensity, higher = more binding, comparable within an allelic series)"
same,binding signal,[4],"11.4 upbm affinity estimate (log intensity, higher = more binding, comparable within an allelic series)"
CACTTCAC,binding signal,[1],"12.5 upbm affinity estimate (log intensity, higher = more binding, comparable within an allelic series)"
same,binding signal,[2],"12.8 upbm affinity estimate (log intensity, higher = more binding, comparable within an allelic series)"
same,binding signal,[3],"12.3 upbm affinity estimate (log intensity, higher = more binding, comparable within an allelic series)"
same,binding signal,[4],"12.9 upbm affinity estimate (log intensity, higher = more binding, comparable within an allelic series)"
same,binding signal,[10],"10.7 upbm affinity estimate (log intensity, higher = more binding, comparable within an allelic series)"
AGTATCTC,binding signal,[1],"11.5 upbm affinity estimate (log intensity, higher = more binding, comparable within an allelic series)"
same,binding signal,[3],"11.4 upbm affinity estimate (log intensity, higher = more binding, comparable within an allelic series)"
same,binding signal,[4],"11.6 upbm affinity estimate (log intensity, higher = more binding, comparable within an allelic series)"

# From PMC11006913
